# Results taken from the OligoGym collection.
# Biological target: C6orf105
# Assay: pooled miR-30 sensor sort-seq; sequence = guide strand
# Details: shRNA
# Note: reference of the scale not given here.
row,Sequence,sensor-assay potency score (higher = more potent)
1,TATATTTCCACCTTGCACCATT,-0.555
2,TTGCATGATTCAGCCACACGGG,-0.688
3,TAATTGAGGAAAGTATACCAGC,-0.629
4,TAAGTATCACTCTCTGTCCCTC,-0.473
5,TTCTTTTCAGCACATCATCCAG,-1.18
6,TTAAGTATCACTCTCTGTCCCT,0.33
7,TTAAATTTAAGTATCACTCTCT,1.11
8,TCTTTTCAGCACATCATCCAGG,-0.0678
9,TCTCCAAGTAGGTAGATGCTGG,-0.762
10,TTCAGCACATCATCCAGGCAGG,-0.972
11,TATCACTCTCTGTCCCTCCTAC,0.281

# Biological target: C6orf118
# Assay: as above
# Details: shRNA
row,Sequence,sensor-assay potency score (higher = more potent)
1,TACACAGGGTCTTCACTCCTGG,-0.203
2,TTAAGAACTAGTATTGTTGTAA,0.558
3,TTACACAGGGTCTTCACTCCTG,0.491
4,TTCAGGTACCTGAACAGCGGGG,-1.06
5,TTGTATAGCTTCATGCTCTATG,0.444
6,TTGCTTGGCGAGCACTTCCTTC,-1.21
7,TATGTTTCTCAGATGATTCTGA,0.578
8,TCTCAGATGATTCTGATCGTTC,-0.778
9,TGAAATTCCAGTATGAACCAAA,-0.164
10,TAGAGGTAGACGTCCTCCCGGT,-0.61
11,TTTTACTAGAGATTAAAGCTGA,0.127

# Biological target: C6orf145
# Assay: as above
# Details: shRNA
row,Sequence,sensor-assay potency score (higher = more potent)
1,TATACTGTGGTCAATAACTATT,-1.52
2,TCAATAACTATTGTTTCGGTAT,-0.234
3,TTACTAAACATCCCCTGCCTGT,-0.858
4,TGGATTACTAAACATCCCCTGC,-0.823
5,TTGACTGGACTTTGAAAGCTGG,-0.406
6,TTATCTAGTCGGCAATGCCTTC,-1.25
7,TTTACATTAGCAAATGTCGGTC,-0.665
8,TATTTGCTAAACAAAATCCATT,-1.51
9,ATTTTTTAACACCTGATCCAGA,-0.814
10,TATGATCGTCTTCAGCAGCTTC,-1
11,TCGTTAGTAGACACTGAGCAGA,-0.734

# Biological target: C6orf203
# Assay: as above
# Details: shRNA
row,Sequence,sensor-assay potency score (higher = more potent)
1,TATTACTTTTGAGTCTTACGGA,-0.0954
2,TTAAACTTTTCCACCGCCGTAA,-0.414
3,TAGTTTTTGACTACAGTAGGAT,-0.319
4,TTCAGGACAACATCATACCGAA,-0.635
5,TTATAGTTTTTGACTACAGTAG,-0.647
6,TTACTTTTGAGTCTTACGGAAA,-1.38
7,TATTTTAATAAAAATGTCCTAT,-0.604
